# Assay outcomes from PubChem BioAssay.
# These entries were drawn from the full list.
# aSyn UTR act: Activators via SNCA 5'UTR binding, MLPCN | activity score, % (tested at 7.5 µM), hits read low | actives 7.1% (n = 300,000) | alpha-synuclein 5'UTR reporter, activators screen; in the data active means activity score below about -60%
# * hit, by the source's call.
SMILES,aSyn UTR act
O=C(Nc1ccc2oc(=O)ccc2c1)c1ccc(-c2cccc([N+](=O)[O-])c2)o1,92
N/C(=N\OC(=O)c1ccc(Cl)cc1Cl)c1cccnc1,-70*
Cc1cccc(NC(=O)CSc2nccn2Cc2ccco2)c1C,-81*
O=c1[nH]c(CN2CCN(C/C=C/c3ccccc3)CC2)nc2ccccc12,-72*
Cc1ccc(NC(=O)Nc2ccc(Cl)cn2)cc1,-147*
COC(=O)c1ccc(CN2C(=O)NC3(CCCCC3)C2=O)cc1,-124*
CC(=O)O[C@H]1C(=O)[C@]2(C)[C@H]([C@H](OC(=O)c3ccccc3)[C@]3(O)C[C@H](OC(=O)[C@H](O)[C@@H](NC(=O)c4ccccc4)c4ccccc4)C(C)=C1C3(C)C)[C@]1(OC(C)=O)CO[C@@H]1C[C@@H]2O,95
CC(=O)c1cnc2cc(-c3ccc(C)cc3)nn2c1C,-243*
Cc1ccc(NC(=O)c2c(Cl)nc3ccccn23)cc1,-153*
O=C1C=CCC(/C=C/c2ccccc2)O1 (stereo not given),-104*
CC(C)CC(=O)Nc1cc2nn(-c3ccccc3)nc2cc1Cl,-135*
CC(=O)Nc1ccc(-c2cc(N)n(-c3ccccc3)n2)cc1,-162*
N#C/C(=C\c1ccc(Sc2ccccc2)o1)c1nc2ccccc2[nH]1,-219*
CN(c1ccccc1)c1nc(N)c([N+](=O)[O-])c(N2CCCC2)n1,-97*
COCCCNC(=S)Nc1ccc(C)cc1[N+](=O)[O-],-75*
Cc1nn(C)c(C(=O)NNC(=S)Nc2ccc(Cl)cc2)c1[N+](=O)[O-],-71*
Cc1nc(CSc2ccc(Br)cc2)cs1,-71*
NC(=O)c1ccccc1NC(=O)/C=C/c1ccccc1,-116*
COc1cc(/C=C2\COC/C(=C\c3ccc(O)c(OC)c3)C2=O)ccc1O,103
Cc1ccccc1/C=N/Nc1ncnc2nc[nH]c12,-71*
O=C(CSc1nccn1-c1ncc(C(F)(F)F)cc1Cl)c1ccc(Br)cc1,-195*
COc1ccc(NC(=S)Nc2ccc(N)c([N+](=O)[O-])c2)cc1,-145*
Cc1nn(C)c(Sc2ccccn2)c1[N+](=O)[O-],-87*
O=C(CSc1nc2cc(Cl)ccc2o1)Nc1ccc(N2CCOCC2)cc1,-133*
Cc1cc(C)nc(Nc2nc(=O)c3ccccc3s2)n1,-134*
SMILES,aSyn UTR act
O=C(CN1CC(=O)Oc2ccccc21)OCC(=O)c1cccc(Br)c1,-66*
Cc1ccc(Cn2ccc(=O)c(Cc3c(Cl)cccc3Cl)c2C)cc1,51
O=[N+]([O-])c1ccc2c(c1)nc1n2CCN(c2ccccc2)C1,-125*
C=C(C)C1CC=C(C)/C(=N/Nc2ccccc2[N+](=O)[O-])C1 (stereo not given),-144*
COc1ccc(-c2csc(Nc3cccc(C)n3)n2)cc1C,-216*
Cc1nnsc1S(=O)(=O)Cc1ccccc1C(F)(F)F,-76*
O=C(CCS(=O)(=O)c1ccccc1)NC12CC3CC(CC(C3)C1)C2,-179*
Cc1ccc(S(=O)(=O)Nc2cc(Cl)c(O)c3ncccc23)cc1,77
CCc1ccccc1OCC(=O)Nc1nc(-c2cccnc2)cs1,70
Cc1nnc(SCc2nc3ccccc3s2)n1N,-145*
COc1cnc(-c2ccccn2)nc1Oc1ccc(F)cc1F,-118*
COc1cc(CN2CCC(C(=O)NCCC(C)C)CC2)ccc1OCc1ccccc1,-173*
CCOc1ccc(Nc2ccc([N+](=O)[O-])c3nonc23)cc1,-123*
COc1ccccc1-c1cc(C(=O)NC2CCCC2)no1,-98*
Nc1nc2ccccc2n1/N=C/c1ccc([N+](=O)[O-])s1,83
COc1ccc(/C=C/C(=O)Nc2ccccc2C(=O)NCC(c2ccc(OC)cc2)N(C)C)cc1 (stereo not given),-80*
CSc1ccccc1NC(=O)c1cnc2scc(C)n2c1=O,-108*
Cn1c(=O)c(/C=C/c2ccccc2)nc2ccccc21,-291*
Oc1ccc2ccccc2c1N=Nc1ccccn1,75
COc1ccc(/C=N\NC(=O)c2c(C)nc3ccc(Br)cn23)cc1,51
CCc1ccc(OCC(=O)O/N=C(\N)c2ccncc2)c(Br)c1,-136*
CC(C)c1nnc(NC(=O)c2ccc3ccccc3c2)s1,-64*
CCCCNC(=O)CSc1nc2ccc(N3CCOCC3)cc2c(=O)n1CCc1ccccc1,-92*
CCOC(=O)C1=C(N)n2c(s/c(=C\c3ccco3)c2=O)=C(C(=O)OCC)C1c1ccco1 (stereo not given),-78*
Oc1cccc2c3c(oc12)CCCC3,52
SMILES,aSyn UTR act
O=C(c1ccco1)N1CCN(c2ncnc3c2oc2ccccc23)CC1,-113*
CN(C)CCn1c(NC(=O)c2ccc(Cl)cc2)nc2ccccc21,-239*
CN1CCc2c(sc3nc(SCC(=O)NCc4ccco4)n(-c4ccccc4)c(=O)c23)C1,-84*
Cn1c(C(=O)NCCc2c[nH]c3ccccc23)cc2sccc21,-237*
COc1cccc(OC)c1C(=O)Nc1ccc2c(c1)Cc1ccccc1-2,-105*
CCC(N=c1cc(-c2ccc(OC)cc2)oc2ccc(C)cc12)C(=O)O (stereo not given),-120*
Cc1nc(NC(=O)c2ccccc2)sc1-c1csc(Nc2ccc(C(=O)O)cc2)n1,-73*
OCc1ccccc1OCCOc1ccc(Cl)c2cccnc12,-95*
Cc1cc(O)c(-c2cc(C(=O)Nc3cccnc3)[nH]n2)cc1C,-188*
COc1ccc(-c2nc(CS(=O)CC(=O)NCCC3=CCCCC3)c(C)o2)cc1 (stereo not given),-86*
